An excerpt weighted towards active compounds, which were near 5.5% of everything screened.
RORgamma inh: inhibitors of mouse ROR gamma transcriptional activity; P51450; Drosophila S2 Gal4-RORgamma UAS-luciferase reporter, 20 h; Potency, µM (top dose mostly 53.6 µM), hits mostly inhibitors; actives 5.4% (n = 310,000); AID 2551; also: nearly all actives have a fitted effect of over 60% in size
Target sequence (P51450 whole entry, looked up, the tested form may be a part): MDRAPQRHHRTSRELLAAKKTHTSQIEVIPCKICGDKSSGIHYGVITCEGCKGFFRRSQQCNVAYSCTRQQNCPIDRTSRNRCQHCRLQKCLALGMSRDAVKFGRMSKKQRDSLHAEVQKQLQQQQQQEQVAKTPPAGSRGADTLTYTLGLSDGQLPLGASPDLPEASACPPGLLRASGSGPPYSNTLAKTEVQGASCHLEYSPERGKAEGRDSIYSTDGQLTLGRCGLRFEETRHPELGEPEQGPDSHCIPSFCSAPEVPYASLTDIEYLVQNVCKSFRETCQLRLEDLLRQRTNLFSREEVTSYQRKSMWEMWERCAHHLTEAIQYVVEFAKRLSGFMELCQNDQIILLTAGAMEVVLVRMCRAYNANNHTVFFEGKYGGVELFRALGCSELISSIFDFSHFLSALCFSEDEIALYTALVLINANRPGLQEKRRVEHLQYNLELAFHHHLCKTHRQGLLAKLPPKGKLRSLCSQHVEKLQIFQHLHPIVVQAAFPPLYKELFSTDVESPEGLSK
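Read-out: Photinus luciferase luminescence; inhibitors lower reporter signal. Insect Schneider cells with Gal4-ROR gamma fusion under metallothionein promoter, UAS reporter; 700 uM final copper sulfate induction, 20 hr, ambient temperature.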
Mito fusion yeast: inhibitors of mitochondrial division or activators of mitochondrial fusion; S. cerevisiae fusion-defective mutant growth rescue, CellTiterGlo 48 h; Potency, µM (top dose mostly 46.1 µM), hits mostly activators; actives 0.23% (n = 320,000); AID 485298; also: nearly all actives have a fitted effect of over 45% in size
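Growth-rescue viability read-out: after 48 h at the non-permissive 37C in glycerol/ethanol YPEG, yeast mitochondrial fusion mutants are measured by CellTiterGlo luminescence; compounds (23 nl pinned per well) restoring growth score as division inhibitors or fusion activators.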
a7 integrin act: activates integrin-mediated alleviation for muscular dystrophy; alpha7betagal myoblasts, beta-gal FDG fluorescence, 48 h; Potency, µM (doses to about 38.3 µM), usual class: activators; actives 0.064% (n = 350,000); also: nearly all actives have a fitted effect of over 60% in size
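alpha7betagal+/- myoblasts (passage 13, 250/well) treated 48 h at 37C with compounds at 1:260 dilution of DMSO stock. Lysed, then beta-galactosidase activity read as FDG fluorescence (ex 480/em 540) after 30 min, with pre-read for autofluorescence.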
Gal4-VP16 FLuc: Gal4-VP16 reporter inhibition counter-screen | Potency, µM (top dose mostly 53.6 µM), most hits filed as inhibitors | Drosophila S2 Gal4-VP16 UAS-luciferase, luminescence, 20 h | actives 3.5% (n = 310,000);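 also: Gal4-VP16 expression switched on by copper sulfate through the metallothionein promoter; nearly all actives have a fitted effect of over 50% in size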
uPA surface inh: inhibitors of cell surface uPA generation | cell surface uPA generation assay, qHTS | Potency, µM (doses to about 38.3 µM), actives largely listed as inhibitors | actives 0.31% (n = 330,000) | AID 540303; active = well fitted inhibition curve with a large enough effect; inconclusive = small, poorly fitted or top-dose-only effect; inactive = no such curve, though single readings can be large or run the other way; tested in mouse RAW 264.7 cells; also: nearly all actives have a fitted effect of over 55% in size
BCR signal inh: inhibitors of chronic active B-cell receptor signaling; ABC-DLBCL IkBa-CBG/CBR reporter, luminescence ratio, 4 h; AID 493014; Potency, µM (doses to about 46.1 µM), hits mostly inhibitors; actives 0.05% (n = 340,000); active = well fitted inhibition curve with a large enough effect in the signal ratio, with a control signal flat, not every such curve was filed as active; inconclusive = small, poorly fitted or top-dose-only effect, or effect the other way, or a change in a side signal; the % refers to the signal ratio
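Compounds up to 46 uM were incubated four hours with TMD8 cells whose green CBG68 luciferase is fused to IkappaBalpha; red CBR luminescence normalised the signal, and concentration-effect curves were fitted to fusion, red and ratio data.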
Large screens that a line does not name were inactive. Unless noted, calls follow the shape of the dose curve; as a rule, active = well fitted curve in the direction sought with a large enough effect; inconclusive = small, poorly fitted or top-dose-only effect, or another doubt; inactive = no such curve, though single readings can be large; an effect the other way counts as inactive or inconclusive.

Cc1[nH]cnc1C(=O)N/N=C/c1ccc([N+](=O)[O-])s1	Gal4-VP16 FLuc inconclusive, BCR signal inh inconclusive
COC(=O)Cc1ccc(NC(=S)NNC(=O)c2ccccc2Br)cc1	RORgamma inh 1.6µM, Gal4-VP16 FLuc 18µM, BCR signal inh inconclusive
COc1ccc(-n2c(C)nn(C)c2=O)cc1	none
O=C(NC(=O)c1ccccc1)Nc1ccc(Cl)cn1	BCR signal inh inconclusive
CSc1ccc(/C=C/C(=O)NC(=O)c2ccccc2O)cc1	uPA surface inh 11µM, BCR signal inh inconclusive
Cc1cccc(N/C=C/C(=O)c2ccc(Cl)cc2)c1	RORgamma inh 3.2µM, Gal4-VP16 FLuc inconclusive, uPA surface inh inconclusive, BCR signal inh inconclusive
O=C(C(=O)N1CCN(c2ccccc2)CC1)c1cn(CC(=O)N2CCCCCC2)c2ccccc12	RORgamma inh inconclusive, BCR signal inh inconclusive
Cc1cc(C(=O)CSc2nnnn2-c2ccc(O)cc2)c(C)n1Cc1ccc2c(c1)OCO2	Mito fusion yeast inconclusive, Gal4-VP16 FLuc inconclusive, BCR signal inh inconclusive
N#Cc1ccc(C#Cc2ccc3oc4ccccc4c(=O)c3c2)cc1	none (no result: RORgamma inh, Mito fusion yeast, Gal4-VP16 FLuc)
COc1ccc2c(c1)C1=NN(/C(C)=C/C(C)=O)C(c3ccc(F)cc3)C1CC2 (centres undefined)	Gal4-VP16 FLuc inconclusive
Cc1nn(C)cc1S(=O)(=O)N1CCN(c2ccccc2)CC1	none
COCCn1c(SC(C)C(=O)Nc2ncc(Cl)cc2Cl)nc2ccccc21 (centres undefined)	none
CCNc1ccc(Br)cc(C(=O)/C=C/c2ccc3c(c2)OCO3)c1=O	none
Cc1ccc(C)c(CSc2nnc3[nH]c(=O)cc(C)n23)c1	none (no result: RORgamma inh, Mito fusion yeast, a7 integrin act, Gal4-VP16 FLuc, uPA surface inh)
O=C(Nc1ncccc1O)c1ccc(OCC2CCCO2)cc1 (centres undefined)	RORgamma inh 10µM, Gal4-VP16 FLuc inconclusive, uPA surface inh inconclusive
N#C/C(=C\c1ccc(-c2cc(Cl)ccc2Cl)o1)C(=O)Nc1cccc2ncccc12	none (no result: RORgamma inh, a7 integrin act, Gal4-VP16 FLuc, uPA surface inh, BCR signal inh)
COc1ccccc1-c1coc2c(CN3C(C)CCCC3C)c(O)ccc2c1=O (centres undefined)	a7 integrin act 2.24µM
Cc1ccc(-c2cnc3cc(C)nn3c2)cc1	RORgamma inh 11µM, Gal4-VP16 FLuc 13µM
CN(C)c1ccc(C(=O)Nc2nnc(C3=COCCO3)o2)cc1	RORgamma inh 1.6µM, Gal4-VP16 FLuc 2.8µM, BCR signal inh inconclusive
Cn1c(SCC(=O)N/N=C/c2ccc([N+](=O)[O-])s2)nnc1-c1ccc(Cl)cc1	RORgamma inh inconclusive, Gal4-VP16 FLuc 17.8µM, BCR signal inh inconclusive
COC(=O)c1c(C)oc2ccc(N(C(=O)c3ccncc3)S(=O)(=O)c3ccc4ccccc4c3)cc12	RORgamma inh inconclusive, Mito fusion yeast inconclusive, Gal4-VP16 FLuc 3.55µM, BCR signal inh inconclusive
CCc1ccc2c(c1)c(N=NC1=NC(=O)CS1)c(O)n2CC	RORgamma inh 11µM, Gal4-VP16 FLuc inconclusive
CC1(C)CC(NC(=O)c2cccc(Cl)c2)CC(C)(C)N1	none
COc1ccc(-c2c[n+]3c(n2-c2ccccc2)CCCCC3)cc1	RORgamma inh inconclusive, Gal4-VP16 FLuc inconclusive, uPA surface inh inconclusive
COc1ccc(-c2csc(NC(=O)c3ccco3)n2)cc1	RORgamma inh inconclusive, Mito fusion yeast inconclusive, BCR signal inh inconclusive
CCn1ccnc1CN(C)Cc1cn(-c2ccc(C)cc2)nc1-c1cccc(C)c1	RORgamma inh 1.58µM, Gal4-VP16 FLuc 10µM, BCR signal inh inconclusive
Fc1cccc(NC(=S)NC2CCCCCCC2)c1	RORgamma inh 3.55µM, a7 integrin act inconclusive, Gal4-VP16 FLuc 7.08µM, BCR signal inh inconclusive
COc1ccc(NC(=S)N2CCN(Cc3ccccc3)CC2)c(OC)c1	none
CCC(C)n1c(SCc2ccc(C(C)(C)C)cc2)nc2ccsc2c1=O (centres undefined)	none (no result: RORgamma inh, Mito fusion yeast, a7 integrin act, Gal4-VP16 FLuc, uPA surface inh)
COc1ccc(-n2cc(-c3ccccc3)[n+]3c2CCCCC3)cc1	Gal4-VP16 FLuc inconclusive
COc1ccc(C)cc1NC(=S)NNC(=O)c1c(Br)cnn1C	RORgamma inh 2µM, a7 integrin act inconclusive
O=C(N/N=C/c1ccc(-c2ccccc2[N+](=O)[O-])o1)c1cncc(Br)c1	RORgamma inh 6.3µM, Gal4-VP16 FLuc 5µM
